PubChem BioAssay (NCATS)
Records with an inconclusive call do not appear. Unmarked numbers belong to inactive results. Active and inactive are the calls of the source. Calls follow the shape of the dose curve; as a rule, active = well fitted activation curve with a large enough effect; inconclusive = small, poorly fitted or top-dose-only effect; inactive = no such curve, though single readings can be large or run the other way.

What follows are compounds tested against D(1A) dopamine receptor (Homo sapiens) (UniProt P21728) (assay: HTS Assay for Allosteric Agonists of the Human D1 Dopamine Receptor: Primary Screen for Potentiators (AID 488982; also: 0% is about no effect)). Conditions: HEK293 T-REx D1 inducible cells, calcium flux, kinetic fluorescence; series mostly up to 8.37 µM; activity, positive = potentiation: at the top concentration.
Sequence of D(1A) dopamine receptor (Homo sapiens) (P21728 whole entry, looked up): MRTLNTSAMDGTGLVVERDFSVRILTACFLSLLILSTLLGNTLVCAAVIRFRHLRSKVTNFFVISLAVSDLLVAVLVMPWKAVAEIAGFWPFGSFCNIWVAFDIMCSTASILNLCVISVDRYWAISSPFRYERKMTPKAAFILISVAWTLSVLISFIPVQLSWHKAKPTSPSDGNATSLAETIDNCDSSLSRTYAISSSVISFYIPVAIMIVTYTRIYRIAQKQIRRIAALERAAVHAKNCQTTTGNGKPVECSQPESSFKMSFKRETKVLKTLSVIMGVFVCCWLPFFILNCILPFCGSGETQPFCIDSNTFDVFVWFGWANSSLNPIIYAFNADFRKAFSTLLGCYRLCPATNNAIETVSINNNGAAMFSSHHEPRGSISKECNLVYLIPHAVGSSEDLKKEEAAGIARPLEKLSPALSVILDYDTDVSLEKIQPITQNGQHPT
From the text: Dopamine receptors (DARs) are involved in the etiology and/or therapy of a number of neuropsychiatric and endocrine disorders. For instance, all receptor-based antiparkinsonian drugs work via stimulating the […] DAR subtype whereas all FDA-approved antipsychotic agents are antagonists of this receptor. […] There are three different types of allosteric modulators that we are seeking, two of which will stimulate or augment receptor signaling, allosteric agonists and potentiators, while the third, allosteric antagonists, will attenuate receptor signaling. The present primary screening assay measures compound agonism by tracking calcium flux in a […], inducible Hek293 Trex D1 cell line.
Freshly passaged cells are plated in 1536 well black, clear bottom plates at a density of 4000 cells/well in 3 ul of complete media containing 1x tetracycline inducer. After an overnight incubation at 30 C in 5% CO2, cells are loaded with 2 ul of the no wash Calcium Assay Kit (ABD Bioquest) and incubated at room temperature for 30 to 90 minutes. A 10 cycle (1 second/cycle) baseline measurement is taken and then the FDSS online 1536 pintool delivers 23 nl of compound library (as well as dopamine controls) to the plate. The plate is measured for kinetically at 1 cycle/sec for 180 seconds and is considered to be the agonist portion of the assay (eg, compounds which activate a positive calcium response during this portion are flagged as potential agonists). Following the 180 second read, 1 ul of an EC20 of dopamine is delivered by an onboard pipette head. Measurements are taken kinetically for an additional 180 seconds.

Going from CN1CCc2cccc3c2C1Cc1ccc(O)c(O)c1-3 (stereo not given) to O=C1NC(=O)/C(=C/c2ccc(-c3ccc(F)cc3O)o2)S1, the “activity, positive = potentiation” value rises from -64.3% to -49.2%.

Compared with C=CC(=O)c1ccc(CCCCCC)cc1, CCCCCCCCc1ccc(-c2ccc(C(=O)O)cc2)cc1 is higher in “activity, positive = potentiation” value: -23% for the first, -15.4% for the second.

Going from COc1ccccc1CNCCCCCCNCCCCCCCCNCCCCCCNCc1ccccc1OC to CCCCCCCCCCCCCCCC(=O)NCC(COP(=O)([O-])OCC[N+](C)(C)C)OCC (stereo not given), the “activity, positive = potentiation” value rises from -34.9% to -25.9%.

Compared with Cc1ccc(S(=O)(=O)/C=C/C#N)cc1, CO/S(=N\S(=O)(=O)c1ccc(Cl)cc1)c1ccc([N+](=O)[O-])cc1 (stereo not given) is higher in “activity, positive = potentiation” value: -11.6% for the first, 15.5% for the second.

Going from C[N+](C)(CCCCCC[N+](C)(C)CCCN1C(=O)c2cccc3cccc(c23)C1=O)CCCN1C(=O)c2cccc3cccc(c23)C1=O to Cc1nc2sccn2c(=O)c1CCN1CCC(=C(c2ccccc2)c2ccc(F)cc2)CC1, the “activity, positive = potentiation” value falls from -46.4% to -52.1%.

First: S=C(S)OC1CC2CC1C1CCCC21 (stereo not given)
Second: OC[C@H]1O[C@@H](n2cnc3c(NC4CCCC4)ncnc32)[C@H](O)[C@@H]1O
The “activity, positive = potentiation” value of the first is higher: 19% for the first, 5.13% for the second.

Going from CN=c1nc(-c2ccccc2)n(-c2ccccc2)s1 to COC(=O)c1c(C)[nH]c(C)c1C(=O)c1ccccc1Cc1ccccc1, the “activity, positive = potentiation” value rises from -20.8% to -3.18%.

Going from NC(=S)c1ccc[n+]([C@@H]2O[C@@H](COP(=O)([O-])OP(=O)(O)OC[C@H]3O[C@@H](n4cnc5c(N)ncnc54)[C@H](OP(=O)(O)O)[C@@H]3O)C(O)C2O)c1 (stereo not given in full) to Nc1ncnc2c1ncn2[C@@H]1O[C@H](COP(=O)(O)CP(=O)(O)OP(=O)(O)O)[C@@H](O)[C@H]1O, the “activity, positive = potentiation” value rises from 9.13% to 11.3%.

First: N=C(N)SCCc1ccc(CCSC(=N)N)cc1
Second: CC(C)Cc1ccc([C@H](C)C(=O)O)cc1
The “activity, positive = potentiation” value of the first is higher: 10.8% for the first, -9.21% for the second.

First: O=C(O)CNC(=O)C(CS)Cc1ccccc1 (stereo not given)
Second: N#C/C(=C\c1ccc(O)c(O)c1)C(=O)NCCCc1ccccc1
The “activity, positive = potentiation” value of the first is lower: -18.2% for the first, 28.8% for the second.

Compared with CNC(=O)[C@H]1O[C@@H](n2cnc3c(NCc4ccc(N)cc4)ncnc32)[C@H](O)[C@@H]1O, CNc1ncnc2c1ncn2[C@@H]1O[C@H](CO)[C@@H](O)[C@H]1O is lower in “activity, positive = potentiation” value: -4.77% for the first, -6.33% for the second.

Compared with CCCCN1CCC(n2c(=O)[nH]c3ccccc32)CC1, COC1=C(OC)C(=O)c2ccccc2C1=O is higher in “activity, positive = potentiation” value: -26.6% for the first, 35.8% for the second.

Compared with NO, NC(=O)C(=O)O is higher in “activity, positive = potentiation” value: -6.36% for the first, 16.8% for the second.

First: Oc1ccccc1O
Second: CN1C2CC(OC(=O)[C@H](CO)c3ccccc3)CC1C1OC12 (stereo not given in full)
The “activity, positive = potentiation” value of the first is higher: 23.9% for the first, 16.9% for the second.

Going from O=[N+]([O-])c1ccc2c(c1)S(=O)(=O)C=C2 to O=c1[nH]c2cc([N+](=O)[O-])c([N+](=O)[O-])cc2[nH]c1=O, the “activity, positive = potentiation” value rises from -24% to 18.4%.

Going from Cc1cc2c(cc1Cl)N(C(=O)Nc1ccc(Oc3cccnc3C)nc1)CC2 to CN1CC(=O)N/C1=N/C(=O)Nc1cccc(Cl)c1, the “activity, positive = potentiation” value rises from -84.4% to -12.8%.

Going from C[N+](C)(C)CCOP(=O)(O)OP(=O)([O-])OC[C@H]1O[C@@H](n2ccc(N)nc2=O)[C@H](O)[C@@H]1O to OCC1O[C@H]([S-])[C@H](O)[C@@H](O)[C@@H]1O.[Au+] (stereo not given in full), the “activity, positive = potentiation” value rises from -17.4% to 15%.

First: CCCCC/C=C\CC(O)/C=C/c1cccc(CC(O)CCCCO)n1 (stereo not given)
Second: NC(=S)NCCC[C@H](N)C(=O)O
The “activity, positive = potentiation” value of the first is lower: 15.8% for the first, 24% for the second.

Going from O=C(O)c1cc(=O)c2c(Cl)cc(Cl)cc2[nH]1 to N[C@@H](CC(=O)O)C(=O)O, the “activity, positive = potentiation” value falls from 10% to -15.9%.

In the case of O=P(O)(O)C(Cl)(Cl)P(=O)(O)O, the “activity, positive = potentiation” value is reported as -1.53%.

C[N+]1(C)C2CC(OC(=O)[C@H](CO)c3ccccc3)CC1C1OC12 (stereo not given in full) was tested, and the Potency was “inactive”.
